Experiment [1] is described as follows: qHTS profiling for inhibitors of Plasmodium falciparum proliferation (AID 504749). Also: nearly all actives have a fitted effect of over 60% in size.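 As to activity, negative = inhibition: 0% = DMSO vehicle and full inhibition = artemisinin control.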 The conditions noted are these: P. falciparum in erythrocytes, SYBR Green DNA, 72 h. In short, it runs like this:
(§1)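 Readout was DNA-dye fluorescence from lysed cultures, ex 485/em 535 nm. Parasitized red cells had grown 72 h with compound; data scaled between 0.29 uM artemisinin and DMSO wells and corrected using vehicle-only plates.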

In a further experiment the test system is 3D7. The description is as above. The conditions noted are these: P. falciparum in erythrocytes, SYBR Green DNA, 72 h; series mostly up to 28.7 µM. In short, it runs like this: as §1
For another experiment, the system named is 7G8. Described as above. The settings on record: P. falciparum in erythrocytes, SYBR Green DNA, 72 h; series mostly up to 28.7 µM. In short, it runs like this: as §1
A further experiment has as its system AA1029. The description is as above. The settings on record: P. falciparum in erythrocytes, SYBR Green DNA, 72 h; series mostly up to 28.7 µM. In short, it runs like this:
as §1

The next experiment deals with AS120. The experiment is described as above. The settings on record: P. falciparum in erythrocytes, SYBR Green DNA, 72 h; series mostly up to 28.7 µM. In short, it runs like this:
as §1

Another experiment concerns ATS189. The experiment is described as above. The conditions noted are these: P. falciparum in erythrocytes, SYBR Green DNA, 72 h; series mostly up to 28.7 µM. In outline: as §1
Setting [2] is: at 28.7 µM (top of the series), parasite line A.
The mark [3] stands for this setting: at 28.7 µM (top of the series), parasite line B.
The mark [4] stands for this setting: at 12.8 µM (top of the series), parasite line A.
Where [5] appears, read: at 12.8 µM (top of the series), parasite line B.

20 molecules from PubChem BioAssay (NCATS) can be followed below.

Inconclusive results are not listed. Unmarked numbers belong to inactive results. Active and inactive are the calls of the source. Calls follow the shape of the dose curve; as a rule, active = well fitted inhibition curve with a large enough effect; inconclusive = small, poorly fitted or top-dose-only effect; inactive = flat fitted curve, though single readings scatter.
Potency is read from the fitted curve at half-maximal effect.

For `O=C(NCCc1c[nH]c2ccccc12)c1cccnc1`, the activity, negative = inhibition in experiment [1] (setting [2]) is 0.138%; in experiment [1] (setting [3]), 13.6%. The Potency result with 3D7, in the experiment on 7G8, in the experiment with AA1029, in the experiment with AS120 and in the experiment on ATS189 was “inactive” throughout.

On to `CC(=O)NCCCCCC(=O)O`, for which the activity, negative = inhibition was 7.94% in experiment [1] (setting [2]) and 13.3% in experiment [1] (setting [3]). The Potency result in the experiment on 3D7, in the experiment on 7G8, in the experiment on AA1029, in the experiment with AS120 and with ATS189 was “inactive” in each case.

For `CCN(CC)CCNc1ccc(CO)c2sc3ccccc3c(=O)c12`, the Potency was 1780 nM (active) in experiment [1] (parasite line A); 3550 nM (active) in experiment [1] (parasite line B); 2000 nM (active) in the experiment on 3D7; 2000 nM (active) in the experiment with 7G8; 2240 nM (active) in the experiment on AA1029; 1000 nM (active) in the experiment with AS120. Besides, the Potency in the experiment with ATS189 was 794 nM (active).

`CCc1oc2ccccc2c1C(=O)c1cc(Br)c(O)c(Br)c1`: the results for the activity, negative = inhibition in experiment [1] (setting [2]) and in experiment [1] (setting [3]) were -3.41% and -11.9%, respectively. In addition, the Potency result in the experiment with 3D7, in the experiment with 7G8, in the experiment with AA1029, with AS120 and with ATS189 was “inactive” in each case.

In the case of `CCCCCCCCOc1ccc(C(=O)c2ccccc2)c(O)c1`, the values for the activity, negative = inhibition in experiment [1] (setting [2]) and in experiment [1] (setting [3]) were 16.4% and 14.5%, respectively. For the same molecule, the Potency entry with 3D7, with 7G8, in the experiment on AA1029, in the experiment on AS120 and in the experiment on ATS189 was “inactive” each time.

As for `COc1cc(C(=S)N2CCOCC2)ccc1O`, the figures for the activity, negative = inhibition in experiment [1] (setting [2]) and in experiment [1] (setting [3]) were 1.83% and -2.75%, respectively. Moreover, the Potency entry with 3D7, in the experiment with 7G8, with AA1029, in the experiment with AS120 and with ATS189 was “inactive” in each case.

On to `COc1ccccc1N1CCN(CCCCNC(=O)c2ccc(-c3ccc(C(C)=O)cc3)cc2)CC1`, for which the values for the activity, negative = inhibition in experiment [1] (setting [2]) and in experiment [1] (setting [3]) were 15.8% and 20.5%, respectively. Further, the Potency entry with 3D7, with AA1029, in the experiment on AS120 and with ATS189 was “inactive” in each case. Besides, the Potency with 7G8 was 12600 nM (active).

Take `COc1ccc(/C=N/NC(=O)c2ccncc2)cc1OC`: the activity, negative = inhibition in experiment [1] (setting [2]) is 6.74%; in experiment [1] (setting [3]), 9.47%. Also, the Potency entry with 3D7, in the experiment with 7G8, in the experiment on AA1029, with AS120 and in the experiment with ATS189 was “inactive” in each case.

In the case of `NCCNC(=O)c1ccc(Cl)cn1`, the activity, negative = inhibition was -3.24% in experiment [1] (setting [2]) and -5.67% in experiment [1] (setting [3]). Further, the Potency entry in the experiment with 3D7, in the experiment on 7G8, with AA1029, with AS120 and with ATS189 was “inactive” each time.

In the case of `CC(C)NCC(O)c1ccc2ccccc2c1` (stereo not given), the Potency in experiment [1] (parasite line A) was 11200 nM (active); in experiment [1] (parasite line B) it was 4470 nM (active); in the experiment on 3D7, 11200 nM (active); with 7G8, 1410 nM (active); with AA1029, 5010 nM (active); in the experiment on AS120, 7940 nM (active). In addition, the Potency in the experiment with ATS189 was 8910 nM (active).

Regarding `COc1cc(C)nc(-n2nc(C)cc2OC)n1`, the activity, negative = inhibition is 3.73% in experiment [1] (setting [4]) and -3.99% in experiment [1] (setting [5]). For the same molecule, the Potency entry in the experiment on 3D7, in the experiment on 7G8, in the experiment on AA1029, with AS120 and in the experiment with ATS189 was “inactive” in each case.

Consider `CC1(COc2ccc(CC3SC(=O)NC3=O)cc2)CCCCC1` (stereo not given), for which the activity, negative = inhibition is 11% in experiment [1] (setting [2]) and -0.436% in experiment [1] (setting [3]). The Potency result in the experiment with 3D7, in the experiment with 7G8, in the experiment with AA1029, in the experiment on AS120 and in the experiment on ATS189 was “inactive” in each case.

In the case of `COc1cc(C(=O)NCc2ccc(OCCN(C)C)cc2)cc(OC)c1OC`, the activity, negative = inhibition in experiment [1] (setting [4]) is -2.54%; in experiment [1] (setting [5]), -4.52%. For the same molecule, the Potency result with 3D7, in the experiment with 7G8, in the experiment on AA1029, with AS120 and in the experiment with ATS189 was “inactive” in each case.

On to `CC(C)Cn1cnc2c1c(=O)n(C)c(=O)n2C`, for which the results for the activity, negative = inhibition in experiment [1] (setting [2]) and in experiment [1] (setting [3]) were -14.6% and 1.13%, respectively. In addition, the Potency entry in the experiment on 3D7, in the experiment on 7G8, in the experiment on AA1029, in the experiment with AS120 and with ATS189 was “inactive” each time.

In the case of `CC(=O)Oc1ccc(C)cc1`, the activity, negative = inhibition was 9.31% in experiment [1] (setting [2]) and 10.5% in experiment [1] (setting [3]). The Potency entry in the experiment with 3D7, with 7G8, in the experiment on AA1029, in the experiment with AS120 and with ATS189 was “inactive” in each case.

With `O=C(O)CCC(=O)Nc1ccc(S(=O)(=O)Nc2nccs2)cc1`, the values for the activity, negative = inhibition in experiment [1] (setting [4]) and in experiment [1] (setting [5]) were 14.2% and 11.7%, respectively. In addition, the Potency result in the experiment with 3D7, with 7G8, in the experiment with AA1029, in the experiment with AS120 and in the experiment with ATS189 was “inactive” each time.

Turning to `Nc1ccc(S(=O)(=O)NCc2ccccc2)cc1`, the activity, negative = inhibition was 4.25% in experiment [1] (setting [2]) and 6.29% in experiment [1] (setting [3]). Besides, the Potency result in the experiment with 3D7, in the experiment on 7G8, with AA1029, in the experiment with AS120 and with ATS189 was “inactive” each time.

On to `O[C@@H](c1cc(C(F)(F)F)nc2c(C(F)(F)F)cccc12)[C@H]1CCCCN1`, for which the Potency is 31.6 nM (active) in experiment [1] (parasite line A); 12.6 nM (active) in experiment [1] (parasite line B); 35.5 nM (active) in the experiment with 3D7; 7.9 nM (active) with 7G8; 11.2 nM (active) in the experiment on AA1029; 20 nM (active) in the experiment on AS120. Also, the Potency in the experiment on ATS189 is 28.2 nM (active).

As to `O=C1C(=O)c2ccccc2C(O)=C1C1CCC(c2ccc(Cl)cc2)CC1` (stereo not given), the Potency was 1.4 nM (active) in experiment [1] (parasite line A); 3.2 nM (active) in experiment [1] (parasite line B); 3.2 nM (active) with 3D7; 1.1 nM (active) in the experiment on 7G8; 3.2 nM (active) with AA1029; 4 nM (active) in the experiment on AS120. Besides, in the experiment with ATS189, the Potency is 2.8 nM (active).

For the molecule `CC[C@H](c1ccc(O)cc1)[C@@H](CC)c1ccc(O)cc1`, the activity, negative = inhibition was -8.43% in experiment [1] (setting [4]) and 3.18% in experiment [1] (setting [5]). Also, the Potency result with 3D7, in the experiment with 7G8, with AA1029, in the experiment on AS120 and with ATS189 was “inactive” in each case.
